Sampled rows, rich in hits. Any-hit rate of the full collection: about 21%.
ClpP mod = qHTS Assay for Activators of ClpP; purified B. subtilis ClpP, FRET peptide cleavage, 20 min; Potency, µM (titrated, usually from 57.5 µM), without a hit: at the top dose activity change, negative = active; hit rate 1.9% among 340,000; active = well fitted falling curve with a large enough effect; inconclusive = small, poorly fitted or top-dose-only effect; inactive = no such curve, though single readings can be large or run the other way; note: potency is the fitted concentration of half-maximal effect; the source files actives as falling curves though it sought activators and does not explain the sign; nearly all actives have a fitted effect of over 65% in size
Target sequence (P80244 whole entry, looked up): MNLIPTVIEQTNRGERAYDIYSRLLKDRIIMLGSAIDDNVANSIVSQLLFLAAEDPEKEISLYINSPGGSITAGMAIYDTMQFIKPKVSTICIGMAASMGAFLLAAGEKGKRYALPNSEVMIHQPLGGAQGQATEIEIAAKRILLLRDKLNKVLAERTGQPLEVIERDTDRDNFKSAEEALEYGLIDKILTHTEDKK
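Purified B. subtilis ClpP, 10 microg/mL final in Tris/HCl pH8 with KCl, BSA, glycerol and Tween-20, cleaved an Abz/nitrotyrosine-quenched decapeptide. Fluorescence (ex 320, em 430) was read at 0 and 20 min at room temperature. Delta was normalized to 5.8 microM ADEP and DMSO/no-enzyme controls.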
IL1B secr inh = blocks inflammasome-driven IL-1 beta release; hit rate 4.7% among 360,000; THP-1 LPS/ATP IL-1B secretion, AlphaLISA, 16 h; hits give low values; activity change, % at 57.5 µM; in the data active = activity change below about -50%; inconclusive = mostly about -30% to -49%; note: % is set by controls: 0 for no effect and ±100 for the full control effect
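Secreted IL-1B measured by AlphaLISA bead assay after 16 h compound exposure of THP-1 cells; compounds (final up to 57.5 uM) added 1 h before LPS (250 ng/mL) and ATP (1.25 mM) stimulation; lower signal means less secretion.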
TDP1 cell CPT = DT40-hTDP1 cell growth loss with CPT. AID 686979. Potency, µM (titrated, usually from 46.2 µM), for the others: at the highest dose activity change, negative = growth inhibition, actives largely listed as inhibitors. hit rate 12% among 420,000. chicken DT40 Tdp1-/-;hTDP1 cells + 20 nM CPT, ATP luminescence, 48 h; note: potency is the fitted concentration of half-maximal effect; % is set by controls: 0 for no effect and ±100 for the full control effect; nearly all actives have a fitted effect of over 55% in size
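Cell growth measured by CellTiter-Glo luminescence after a minimum 48 h, 37 C compound exposure with 20 nM CPT in Tdp1-knockout DT40 cells stably expressing hTDP1, seeded 400/well; qHTS titration format.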
DT40 TDP1 no CPT = qHTS for Inhibitors of human tyrosyl-DNA phosphodiesterase 1 (TDP1): qHTS in cells in absence of CPT; DT40 Tdp1-/- hTDP1 cells, no CPT, ATP luminescence, 48 h; Potency, µM (series often up to 46.2 µM), for inactives: top-dose activity change, negative = growth inhibition, hits mostly inhibitors; hit rate 15% among 420,000; AID 686978, 2013; note: potency is the fitted concentration of half-maximal effect; % is set by controls: 0 for no effect and ±100 for the full control effect; nearly all actives have a fitted effect of over 55% in size
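Camptothecin absent (DMSO only). Human TDP1-complemented DT40 knockout cells, 400 cells/well, 37 °C for minimum 48 hr; ATP measured via CellTiter-Glo, 30 min dark incubation, luminescence.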
DRD3 agonist = D3 dopamine receptor (human) agonism. P35462. D3R DiscoveRx beta-arrestin cells, luminescence, 90 min. max activation, %. hit rate 0.58% among 410,000; in the data active = max activation above about 30%; note: 0% is about no effect
Target sequence (P35462 whole entry, looked up): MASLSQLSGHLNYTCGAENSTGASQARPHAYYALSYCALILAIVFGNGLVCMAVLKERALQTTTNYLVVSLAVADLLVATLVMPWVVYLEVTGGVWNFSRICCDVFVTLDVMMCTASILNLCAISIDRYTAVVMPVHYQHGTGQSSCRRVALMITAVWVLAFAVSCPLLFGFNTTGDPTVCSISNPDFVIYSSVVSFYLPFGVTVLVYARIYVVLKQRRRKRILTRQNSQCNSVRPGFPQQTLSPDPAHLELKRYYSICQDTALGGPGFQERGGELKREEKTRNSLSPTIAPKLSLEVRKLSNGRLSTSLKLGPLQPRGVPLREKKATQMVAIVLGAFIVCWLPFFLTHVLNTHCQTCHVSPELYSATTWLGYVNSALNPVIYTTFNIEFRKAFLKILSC
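Cells at 1500/well, incubated overnight, then treated with pinned compounds (dopamine as control) for 90 min at 37 degrees C. DiscoveRx reagent added for 30 - 60 minutes at room temperature; luminescence read.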
DRD3 antagonist = blocks the human D3 dopamine receptor | P35462 | D3R cells, DiscoveRx beta-arrestin luminescence, antagonist mode; hits give low values | max response, negative = inhibition, % | hit rate 2.5% among 360,000; in the data active = max response below about -50%; inconclusive = no clear call, values can overlap the other calls; note: % is set by controls: 0 for no effect and ±100 for the full control effect
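Cells expressing the human receptor were seeded at 1500 cells/well, incubated overnight at 37 degrees C in 5% CO2, then exposed to library compounds with dopamine controls for 90 minutes at 37 degrees C before luminescent detection.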
* hit, by the source's call; u = inconclusive; x = not tested or not shown; ! = not active in a repeat. Unless noted, calls come from the whole dose curve; as a rule, active = well fitted inhibition curve with a large enough effect; inconclusive = small, poorly fitted or top-dose-only effect; inactive = flat fitted curve, though single readings scatter.

SMILES	ClpP mod	IL1B secr inh	TDP1 cell CPT	DT40 TDP1 no CPT	DRD3 agonist	DRD3 antagonist
Cc1cc(O)c(-c2cc(C(=O)Nc3ccc(S(=O)(=O)N4CCOCC4)cc3)[nH]n2)cc1C	-4.8%	-104.8*	u	18.4µM*	-26.5	11.8
COc1ccc(C(=O)NC(=S)Nc2ccc3[nH]c(=O)[nH]c3c2)c(OC)c1	0.1%	-18.7	-14.7%	18.0%	-3.4	-12.5
CCn1c(=O)c2c(cnn2C)c2ccccc21	-0.5%	-5.4	7.31µM*	u	8.0	0.4
CCOc1cccc2cc(C(=O)NCCC3=CCCCC3)c(=O)oc12	x	-8.6	8.0%	-7.2%	3.6	5.2
O=C(NNC1=Nc2ccccc2SC1)c1cccc([N+](=O)[O-])c1	x	52.8	16.4µM*	23.1µM*	-12.0	-61.2*
COC(=O)[C@H]1C[C@@H](c2ccccc2)[C@H](C)C1(C)C	0.3%	15.2	4.4%	-2.4%	8.7	34.6
COc1cc2c(cc1OC)-c1cc(Nc3ccc(N(C)C)cc3)nc(=O)n1CC2	x	-58.2*	-17.4%	u	-3.0	-15.3
Cc1cccc(NC(=O)N2CCc3c(sc4c3CCCC4)C2c2ccc(F)cc2)c1 (centres undefined)	-4.3%	x	u	16.4µM*	-14.1	x
COc1ccc(N2CCN(C(=O)c3ccc4c(c3)CCN4S(C)(=O)=O)CC2)cc1	1.8%	-4.0	u	u	-6.6	1.2
COc1ccc(C(=O)NCC(=O)OCC(=O)NC2CCCCCC2)cc1	0.9%	-1.7	-12.6%	-3.1%	5.1	-5.5
CC(C)(C)Nc1nc2ccc([N+](=O)[O-])cc2o1	x	-23.9	-4.3%	-15.2%	1.3	-15.1
CCN1C=C(Cc2ccc(OC)cc2)C2=C(C1)C(c1ccc(OC)cc1)C(C#N)=C(N)O2 (centres undefined)	-3.4%	-59.9*	u	16.4µM*	-2.9	-9.6
CC(=O)c1ccc(OCCCCCCCOc2ccc(C(C)=O)cc2)cc1	x	15.4	-2.7%	-43.2%	-3.7	10.3
COCCOc1cc2ncnc(N3CCC(C(=O)O)CC3)c2cc1OCCOC	-5.4%	10.2	0.0%	-3.1%	10.0	6.4
CCOC(=O)Cc1cnc(NC(=O)CSc2nc3ncnc(N)c3[nH]2)s1	-2.3%	0.0	-17.7%	-14.1%	3.8	5.7
COc1ccc(OC)c(C(=O)CCCCC(=O)c2cc(OC)ccc2OC)c1	0.1%	6.5	u	18.4µM*	5.7	16.9
c1ccc(CNc2nc(N3CCN(Cc4ccccc4)CC3)nc3ccccc23)cc1	x	x	u	16.4µM*	-29.7	-93.0*
CCn1c(=N)n(CC(O)c2ccccc2)c2ccccc21 (centres undefined)	0.2%	-5.3	-8.8%	-28.0%	-7.6	0.0
CC1(C(=O)NCCc2ccccc2)Cc2c(-c3cccc(C(N)=O)c3)ccnc2O1 (centres undefined)	-4.3%	29.1	u	18.4µM*	-4.2	5.2
CN1C[C@@H]2[C@@H]3C(=O)N(C)C(=O)[C@@H]3[C@](C)(C1=O)N2C(=O)c1ccc(Br)cc1	-0.9%	18.7	-13.6%	3.6%	-11.1	-8.0
N=c1sccn1CC(=O)N1N=C(c2ccc(Cl)cc2)CC1c1ccco1 (centres undefined)	x	-26.6	u	23.1µM*	-13.8	u
O=c1[nH]c(=S)[nH]c2n[nH]nc12	-3.0%	x	11.9%	4.1%	x	x
Cc1cccc(OCc2nnc(SCC(=O)N3CCN(c4ccccc4)CC3)o2)c1C	-1.1%	-1.6	u	18.4µM*	1.4	47.8
COc1ccc(S(=O)(=O)N2CCN(Cc3ccc(OC)c(OC)c3)CC2)cc1	-1.7%	-22.7	-34.6%	u	1.1	-18.9
CCOc1ccc(CCNC(=O)c2cc3c(=O)[nH]c4ccc(C)cc4c3s2)cc1OCC	4.3%	x	4.11µM*	18.4µM*	-4.7	x
SMILES	ClpP mod	IL1B secr inh	TDP1 cell CPT	DT40 TDP1 no CPT	DRD3 agonist	DRD3 antagonist
Cc1ccc(/C=C/c2onc(C)c2S(=O)(=O)N2CCC(C(=O)N3CCN(C)CC3)CC2)cc1	-8.4%	x	u	23.1µM*	-11.9	-19.8
Cc1cc(C)c(S(=O)(=O)NCC23C=CC(O2)C2C(=O)N(c4ccccc4)C(=O)C23)c(C)c1 (centres undefined)	0.0%	-3.9	u	u	-5.5	-11.7
Cc1ccccc1C(=O)N1CCC(C(=O)NC(C)c2ccc(-n3ccnc3)cc2)CC1 (centres undefined)	-1.0%	3.3	1.0%	7.6%	-4.5	-2.4
Cc1c(OCC(=O)NCc2ccccn2)ccc2c(-c3ccccc3)cc(=O)oc12	-2.6%	6.2	-4.0%	u	-4.5	9.0
CCN(C(=O)COC(=O)/C=C/c1cccc(Cl)c1)c1c(N)n(Cc2ccccc2)c(=O)[nH]c1=O	1.1%	7.7	23.1µM*	u	-4.0	-5.1
Cc1nc(CSc2ccccc2)cc(=O)[nH]1	-1.9%	58.9	-2.5%	21.8%	-4.0	-14.8
COc1ccc(CN2C(=O)C(Cc3ccccc3)Nc3ncnc(N4CCOCC4)c32)cc1 (centres undefined)	-2.3%	10.5	u	u	-15.1	u
CCCN1CCC(=O)N(CCSc2ccc(OC)cc2)CC1	0.6%	32.1	5.8µM*	5.8µM*	9.0	-21.4
Cc1ccc(S(=O)(=O)N[C@H](C(=O)NC2CCC(C)CC2)C(C)C)cc1 (some centres undefined)	0.8%	20.7	u	18.4µM*	4.2	-18.3
CC(OC(=O)c1cccc(S(=O)(=O)N2CCOCC2)c1)C(=O)NC1CCCCC1C (centres undefined)	1.0%	-3.5	-17.5%	1.0%	7.2	9.3
Nc1c(C(=O)Nc2ccc3c(c2)OCCO3)nnn1CCc1ccccc1	-0.7%	-2.1	4.61µM*	3.26µM*	0.1	-19.4
COc1ccccc1N(C)S(=O)(=O)c1ccc(C(=O)N(C)Cc2ccc(OC(F)F)cc2)cc1	-5.3%	-25.3	25.9µM*	23.1µM*	-5.1	14.3
COc1ccc(CCN(C)C(=O)C2CCN(Cc3cccc(OC)c3OC)CC2)cc1OC	-0.2%	6.6	8.7%	-2.2%	2.1	-15.4
O=C(NC1CCSc2ccccc21)c1ccccc1Br (centres undefined)	-1.2%	-8.0	-25.5%	-0.7%	7.2	13.1
COc1ccc(C2=NS(=O)(=O)N(C)C(C(=O)Nc3ccc4c(c3)OCO4)=C2)cc1OC	-3.7%	8.2	16.4µM*	16.4µM*	-7.7	-13.7
Cc1cccc(N2CCN(C(=O)C3CCN(S(=O)(=O)c4c(C)noc4/C=C/c4ccccc4F)CC3)CC2C)c1 (centres undefined)	1.4%	x	10.3µM*	6.51µM*	3.0	x
Cc1c(C(=O)Nc2cccc(Cl)c2)oc2ccc(S(=O)(=O)N3CCC4(CC3)OCCO4)cc12	-4.5%	0.0	9.2µM*	18.4µM*	26.4	28.5

Screening results: PubChem BioAssay, National Center for Advancing Translational Sciences (NCATS)
